Measured values taken from PubChem BioAssay (Tox21).
Results filed as inconclusive are left out. Entries that show only a call come without a potency. Activity calls are given as the source filed them. Calls follow the shape of the dose curve; as a rule, active = well fitted cell-killing curve with a large enough effect in the repeat runs; inconclusive = weak or mixed curves, or effect the other way; inactive = flat fitted curve, though single readings scatter.

assay: Human pregnane X receptor (PXR) small molecule agonists, qHTS cell viability counter screen (AID 1346977); conditions: PXR-Luc HepG2 viability, CellTiter-Fluor, 24 h; series mostly up to 92.4 µM; also: nearly all actives have a fitted effect of over 50% in size
Summary of the method: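 After a 5hr pre-incubation, PXR-Luc HepG2 cells received compounds plus positive control in DMSO and were kept 24hr at 37C. Cell viability was quantified by fluorescence from CellTiter-Fluor added for the final hour.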
Potency is read from the fitted curve at half-maximal effect.

Structure (SMILES) | Potency
CCS(=O)(=O)C(C)(C)S(=O)(=O)CC | inactive
O=C(O)c1ccc2[nH]cc(CCCCN3CC=C(c4ccccc4)CC3)c2c1 | inactive
O=[N+]([O-])c1cc(Cl)c(Cl)c(Cl)c1 | inactive
CCN(Cc1ccc(Cl)nc1)/C(=C/[N+](=O)[O-])NC | inactive
C[N+](C)=CCl | inactive
CCC(C)(C)c1cc(-n2nc3ccccc3n2)c(O)c(C(C)(C)CC)c1 | inactive
OCCSCSCCO | inactive
ClCCCN1CCN(c2cccc(Cl)c2)CC1 | inactive
C=C(C)CN(CC)c1c([N+](=O)[O-])cc(C(F)(F)F)cc1[N+](=O)[O-] | inactive
CC(C)[N+](=O)[O-] | inactive
Cc1cccc(C#N)c1 | inactive
COC(=O)c1ccccc1S(=O)(=O)NC(=O)N(C)c1nc(C)nc(OC)n1 | inactive
CC(C)(C)C(=O)C(Oc1ccc(Cl)cc1)n1cncn1 (stereo not drawn) | inactive
CN1C(=S)CN=C(c2ccccc2)c2cc(Cl)ccc21 | inactive
O=NN1CCN(N=O)CC1 | inactive
O=C(O)c1cccc(Cl)c1 | inactive
O=CNC(N1CCN(C(NC=O)C(Cl)(Cl)Cl)CC1)C(Cl)(Cl)Cl (stereo not drawn) | inactive
Cc1ncc2n1-c1ccc(Cl)cc1C(c1ccccc1F)=NC2 | inactive
CCOC(=O)CP(=O)(OCC)OCC | inactive
COC(=O)C(c1ccccc1)C1CCCCN1 (stereo not drawn) | inactive
COC(=O)C(C)Oc1ccc(Oc2ccc(Cl)cc2Cl)cc1 (stereo not drawn) | inactive
C[C@H]1CCC[C@H](O)CCCCCc2cc(O)cc(O)c2C(=O)O1 | 48.9 µM (active)
CC(C)CC(N(C)C)C1(c2ccc(Cl)cc2)CCC1 (stereo not drawn) | inactive
